Data on 5 molecules can be found in PubChem BioAssay.

Calls of active or inactive are those of the source. Unless noted, no rule for the calls is given here.

Assay [1] is described as follows: compounds binding Alexa647 anti-His antibody – biochemical, small-molecule microarray, 635 nm fluorescence, artefact control for SMM control protein annotation, primary screen (AID 1128).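 Also: score merges feature fluorescence with signal-to-noise for each printed compound spot.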 The following applies: higher = more signal.
In assay [2] the test system is Human papillomavirus type 1a E7 protein (residues 1-88). Briefly: HPV1a E7 small-molecule binders, primary screen, biochemical, small-molecule microarray, residues 1-88, 635 nm (AID 1129). The note with it: small-molecule microarray binding, fluorescence 635 nm; higher = more signal.
Assay [3] concerns the target Focal adhesion kinase 1 (Homo sapiens) (UniProt Q05397). The assay is described as follows: PTK2 protein binding on printed compound slides – biochemical, small-molecule microarray, 635/667 nm fluorescence, BSA, DTT, primary screen (AID 1130).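 Also: composite of spot emission at 667 nm and signal to noise over triplicate slides.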 The note with it: 635 nm fluorescence, higher = more signal.
Assay [4] deals with Fibrinogen (Alexa647-labelled). Briefly: Alexa647-fibrinogen binding to printed small molecules – biochemical, small-molecule microarray, 635/667 nm fluorescence, artefact control for SMM control-protein annotation, profiling panel (AID 1131).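 Also: z-score merges 667 nm fluorescence with per-spot signal-to-noise over triplicate slides.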 The following applies: fibrinogen-A647 binding fluorescence, higher = more signal.
Assay [5] concerns the target Follistatin (Homo sapiens) (UniProt P19883). Briefly: FST protein binding to printed compounds – biochemical, small-molecule microarray, 635/667 nm fluorescence, primary screen (AID 1132). The following applies: 635 nm fluorescence, higher = more signal.
The target in assay [6] is Fibroblast growth factor 2 (Homo sapiens) (UniProt P09038). The assay is described as follows: basic fibroblast growth factor binding to printed compounds – biochemical, small-molecule microarray, 635/667 nm fluorescence, primary screen (AID 1133). The note with it: FGF2, fluorescence 635/667, higher = more signal.
Assay [7] can be described thus: JC-1 mitochondrial potential readout, lung cancer cells – cell-based, A549, JC-1 fluorescence, basal, 24 h, 100 nL, profiling panel (AID 1138).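 Also: A549 lung adenocarcinoma cells under basal conditions with no added stimulus; test concentration not given here.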 The following applies: higher = more signal.
The subject of a further assay is Lefty1. Briefly: Lefty1 protein binding to printed compounds – biochemical, small-molecule microarray, 635/667 nm fluorescence, primary screen (AID 1139). The following applies: fluorescence 635/667, higher = more signal.
Assay [8] relates to wheat germ agglutinin (Triticum aestivum), Alexa647-labelled. The assay is described as follows: Alexa647-WGA lectin binding to printed small molecules – biochemical, small-molecule microarray, 635/667 nm fluorescence, artefact control for SMM control-protein annotation, profiling panel (AID 1140).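 Also: score merges 667 nm feature emission with signal to noise over triplicate slides.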 The following applies: WGA-A647 binding, 635 nm fluorescence, higher = more signal.

In assay [9] the target is Luciferin 4-monooxygenase (Photinus pyralis) (UniProt P08659). The assay is described as follows: inhibition of purified Photinus pyralis luciferase – biochemical, luminescence, purified enzyme, 2006 set, primary screen (AID 1141).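 Also: cell-free assay with purified firefly luciferase at 100 ng per well in PBS; test concentration not given here.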 The following applies: purified firefly luciferase, SteadyGlo luminescence, 30 min; higher = more signal, called active from +8 up or from −8 down.

Assay [10] has as its system Wnt5a (protein binding on small-molecule microarray). The assay is described as follows: small molecules binding Wnt5a protein – biophysical, small-molecule microarray, 635/667 nm fluorescence, primary screen (AID 1142).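 Also: fluorescence read at 667 nm with signal to noise per printed feature.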 The following applies: 635 nm fluorescence, higher = more signal.
Assay [11] in a line: ATP-based viability of Huh7 replicon cells – cell-based, CellTiter-Glo luminescence, basal, 48 h, cytotoxicity control for HCV replication inhibitor project, primary screen (AID 1143).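 Also: Huh7 hepatoma cells carrying a hepatitis C replication reporter with no stimulus; test concentration not given here.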 The note with it: higher = more signal, called active from +8 up or from −8 down. (In general: A replicon is a self-replicating genome or part of one, used to study replication in cells.)
Assay [12] can be described thus: Pseudomonas biofilm growth suppression – PAO1 strain, BacTiter-Glo luminescence, LB-PBS, primary screen (AID 1144). The following applies: P. aeruginosa PAO1 biofilm, 12 h, higher = more signal.
Assay [13] is described as follows: basal CRE-LacZ reporter activity in PC12 – cell-based, unstimulated, primary screen (AID 1145). The note with it: no forskolin, luminescence, 4.5 h, higher = more signal, called active from +8 up or from −8 down.
Assay [14] is described as follows: forskolin-driven CRE-LacZ activity in PC12 – cell-based, CRE-LacZ reporter, forskolin-stimulated, primary screen (AID 1146).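 Also: PC12 cells with 6xCRE LacZ reporter stimulated by forskolin 10 µM; beta-galactosidase reporter signal reflecting CREB driven transcription.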 The following applies: luminescence, 4.5 h, higher = more signal, called active from +8 up or from −8 down.
The target of assay [15] is Streptavidin (Streptomyces avidinii) (UniProt P22629). Briefly: compounds binding control protein streptavidin – biophysical, small-molecule microarray, 635/667 nm fluorescence, artefact control for SMM compound annotation, primary screen (AID 1147).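 Also: signal reflects streptavidin binding to arrayed compounds as a control protein.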 The following applies: higher = more signal.
Assay [16] in a line: probe aInhba binding on compound microarray – biochemical, small-molecule microarray, 635/667 nm fluorescence, primary screen (AID 1148).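 Also: score merges 667nm spot fluorescence with signal-to-noise for antibody binding to printed compounds.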 The following applies: higher = more signal.
Assay [17] addresses Torsin-1A (Homo sapiens) (UniProt O14656). The assay is described as follows: TOR1A wild-type binding on microarray – cell lysate, small-molecule microarray, lysate, 635/667 nm, primary screen (AID 1149). The following applies: COS7 hTOR1A-WT lysate, 635 nm fluorescence, higher = more signal.
Assay [18] has the same target. Briefly: torsin A mutant lysate binding on microarrays – cell lysate, small-molecule microarray, COS7 lysate, 635/667 nm fluorescence, primary screen (AID 1150).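 Also: score pools 667 nm emission and signal to noise measuring lysate protein binding.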 The note with it: COS7 hTOR1A mutant lysate, 635 nm fluorescence, higher = more signal.
Assay [19] concerns Sonic hedgehog protein (Shh). Briefly: Sonic hedgehog microarray binding compounds – biochemical, small-molecule microarray, 635/667 nm fluorescence, primary screen (AID 1151).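 Also: Shh protein binding to compounds spotted on small-molecule microarray slides; score combines spot fluorescence intensity with signal-to-noise across triplicate slides.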 The following applies: 635 nm fluorescence, higher = more signal.

Sequence of Streptavidin (Streptomyces avidinii) (P22629 whole entry, looked up): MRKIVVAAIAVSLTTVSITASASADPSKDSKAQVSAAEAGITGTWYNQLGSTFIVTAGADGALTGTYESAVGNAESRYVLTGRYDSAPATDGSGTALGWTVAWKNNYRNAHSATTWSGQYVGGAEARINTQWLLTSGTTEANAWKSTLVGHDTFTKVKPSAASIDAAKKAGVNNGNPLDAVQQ
Sequence of Luciferin 4-monooxygenase (Photinus pyralis) (P08659 whole entry, looked up): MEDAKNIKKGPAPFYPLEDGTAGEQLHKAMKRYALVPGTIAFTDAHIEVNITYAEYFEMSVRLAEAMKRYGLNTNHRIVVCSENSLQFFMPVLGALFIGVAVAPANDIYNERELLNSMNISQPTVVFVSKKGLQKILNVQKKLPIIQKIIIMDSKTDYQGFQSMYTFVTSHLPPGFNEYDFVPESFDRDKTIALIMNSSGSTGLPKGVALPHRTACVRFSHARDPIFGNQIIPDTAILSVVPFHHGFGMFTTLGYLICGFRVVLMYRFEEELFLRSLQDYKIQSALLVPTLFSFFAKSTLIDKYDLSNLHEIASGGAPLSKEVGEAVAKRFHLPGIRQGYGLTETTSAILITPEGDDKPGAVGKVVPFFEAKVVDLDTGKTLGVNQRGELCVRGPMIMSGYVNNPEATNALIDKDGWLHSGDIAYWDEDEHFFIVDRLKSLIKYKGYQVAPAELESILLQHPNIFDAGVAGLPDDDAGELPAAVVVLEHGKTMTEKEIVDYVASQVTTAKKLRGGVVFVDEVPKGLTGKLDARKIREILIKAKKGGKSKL
Sequence of Torsin-1A (Homo sapiens) (O14656 whole entry, looked up): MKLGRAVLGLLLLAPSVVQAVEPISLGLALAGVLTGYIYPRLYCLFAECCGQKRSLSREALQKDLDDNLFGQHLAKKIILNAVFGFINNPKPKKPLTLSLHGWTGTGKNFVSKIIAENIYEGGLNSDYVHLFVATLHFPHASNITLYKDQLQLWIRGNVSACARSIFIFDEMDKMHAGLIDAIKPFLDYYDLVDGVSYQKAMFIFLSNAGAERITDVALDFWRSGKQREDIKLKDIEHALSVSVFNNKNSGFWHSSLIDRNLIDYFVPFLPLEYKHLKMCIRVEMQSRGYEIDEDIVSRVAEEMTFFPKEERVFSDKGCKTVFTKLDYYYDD
Sequence of Focal adhesion kinase 1 (Homo sapiens) (Q05397 whole entry, looked up): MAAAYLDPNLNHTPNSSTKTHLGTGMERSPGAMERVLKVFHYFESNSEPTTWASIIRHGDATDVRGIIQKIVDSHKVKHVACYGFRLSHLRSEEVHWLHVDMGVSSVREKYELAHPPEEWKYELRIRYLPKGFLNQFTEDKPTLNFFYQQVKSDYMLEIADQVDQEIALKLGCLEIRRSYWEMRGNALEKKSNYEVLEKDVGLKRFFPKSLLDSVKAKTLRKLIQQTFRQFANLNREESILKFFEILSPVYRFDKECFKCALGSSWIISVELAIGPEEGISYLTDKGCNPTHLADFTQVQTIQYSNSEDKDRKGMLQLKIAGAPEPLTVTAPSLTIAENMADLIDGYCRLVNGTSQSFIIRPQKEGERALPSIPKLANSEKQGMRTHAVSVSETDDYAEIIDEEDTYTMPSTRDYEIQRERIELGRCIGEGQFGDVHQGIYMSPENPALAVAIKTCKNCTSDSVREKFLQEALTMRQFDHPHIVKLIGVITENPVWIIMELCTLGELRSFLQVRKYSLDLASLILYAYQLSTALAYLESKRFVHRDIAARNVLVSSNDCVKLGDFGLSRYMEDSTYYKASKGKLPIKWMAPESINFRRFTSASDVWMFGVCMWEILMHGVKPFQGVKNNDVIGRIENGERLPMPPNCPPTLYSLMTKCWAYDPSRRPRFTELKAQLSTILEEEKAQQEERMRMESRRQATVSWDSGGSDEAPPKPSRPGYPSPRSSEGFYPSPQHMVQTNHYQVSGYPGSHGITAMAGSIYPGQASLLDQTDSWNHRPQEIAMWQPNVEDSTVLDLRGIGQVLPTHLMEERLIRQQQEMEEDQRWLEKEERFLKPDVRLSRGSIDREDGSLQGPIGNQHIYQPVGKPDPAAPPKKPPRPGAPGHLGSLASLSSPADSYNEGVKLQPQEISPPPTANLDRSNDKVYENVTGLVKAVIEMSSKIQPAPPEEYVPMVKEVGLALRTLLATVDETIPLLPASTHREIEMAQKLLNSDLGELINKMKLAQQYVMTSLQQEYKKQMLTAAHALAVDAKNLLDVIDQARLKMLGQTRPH
Sequence of Fibroblast growth factor 2 (Homo sapiens) (P09038 whole entry, looked up): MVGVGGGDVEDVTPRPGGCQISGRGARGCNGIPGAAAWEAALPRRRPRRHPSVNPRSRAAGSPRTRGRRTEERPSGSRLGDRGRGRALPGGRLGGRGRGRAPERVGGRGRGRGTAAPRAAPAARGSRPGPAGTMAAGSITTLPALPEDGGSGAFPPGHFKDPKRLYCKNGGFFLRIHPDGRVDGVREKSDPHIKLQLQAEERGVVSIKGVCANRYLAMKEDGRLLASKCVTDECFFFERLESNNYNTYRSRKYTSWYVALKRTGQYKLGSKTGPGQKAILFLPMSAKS
Sequence of Follistatin (Homo sapiens) (P19883 whole entry, looked up): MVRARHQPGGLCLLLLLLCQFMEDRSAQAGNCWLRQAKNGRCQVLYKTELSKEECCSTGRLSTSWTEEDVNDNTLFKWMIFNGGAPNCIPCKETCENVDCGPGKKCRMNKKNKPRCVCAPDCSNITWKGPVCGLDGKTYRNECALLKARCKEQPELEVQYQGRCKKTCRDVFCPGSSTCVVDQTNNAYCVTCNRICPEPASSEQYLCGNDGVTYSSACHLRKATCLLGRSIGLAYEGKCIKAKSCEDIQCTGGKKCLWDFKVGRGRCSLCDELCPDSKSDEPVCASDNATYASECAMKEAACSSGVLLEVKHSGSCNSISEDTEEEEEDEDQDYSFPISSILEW

Take `CN1C2C=C(CCCO)C(C3C(=O)N(C(N)=O)C(=O)C32)C1c1cccs1` (stereo not given): the composite z-score in assay [1] was 0.738; in assay [2], 0.151; in [3], -0.111; in assay [4], -0.451; in assay [5], 0.044; in assay [6], -0.22. Moreover, the composite z-score in the assay on Lefty1 is 0.38; in assay [8], -0.303; in assay [10], 2.03; in assay [15], 0.0783; in assay [16], -0.0963; with Torsin-1A (Homo sapiens) [17] it was 0.21. For the same molecule, the composite z-score in the assay with Torsin-1A (Homo sapiens) [18] worked out at 0.429; in assay [19], 0.279. The z-score in [7] was -0.405; in assay [9], -0.655 (inactive); in [11], 0.148 (inactive); in [12], 0.628 (inactive); in assay [13] it was -1.09 (inactive); in assay [14], -0.23 (inactive).

Turning to `C=CC[C@@]1(C(=O)N2CCCCC2)N=C(c2ccc(OCCCO)cc2)O[C@@H]1c1ccccc1`, the composite z-score in assay [1] came to 2.8; in assay [2], 1.2; in assay [3], 1.58; in assay [4], 0.935; in assay [5] it was 0.939; in [6], 0.0286. Besides, the composite z-score is -0.034 with Lefty1; 1.08 in [8]; 0.18 in assay [10]; 0.0319 in assay [15]; 0.411 in assay [16]; 0.521 with Torsin-1A (Homo sapiens) [17]. Also, the composite z-score with Torsin-1A (Homo sapiens) [18] was 1.22; in [19], -0.229. In addition, the z-score in assay [7] was 1.9; in [9] it was -0.952 (inactive); in [11] it was -3.63 (inactive); in [12], 0.222 (inactive); in assay [13] it was 1.5 (inactive); in assay [14], -0.134 (inactive).

On to `COc1ccc([Si](C)(C)[C@H]2[C@H](CCO)O[C@@]3(C(=O)N(Cc4cccc(N5CCCCC5=O)c4)c4ccccc43)[C@@H]2C)cc1`, for which the composite z-score was 1.16 in assay [1]; 1.15 in assay [2]; 0.362 in assay [3]; 0.848 in [4]; 1.26 in assay [5]; 0.403 in [6]. In addition, the composite z-score in the assay on Lefty1 was 1.06; in assay [8] it was 0.418; in assay [10], 0.416; in assay [15], 0.569; in assay [16], -0.116; with Torsin-1A (Homo sapiens) [17], -0.0387. Moreover, the figures for the composite z-score (with Torsin-1A (Homo sapiens) [18]; in assay [19]) were 0.299 and 1.5, respectively. The z-score in assay [7] was 0.589; in [9] it was -1.34 (inactive); in [11] it was -7.87 (inactive); in assay [12], -1.05 (inactive); in assay [13], 2.39 (inactive); in assay [14], -1.82 (inactive).

In the case of `CC(C)c1ccc(NN2C(C(O)c3ccco3)C=CC3C(=O)N(c4ccccc4)C(=O)C32)cc1` (stereo not given), the composite z-score in [1] is 1.26; in assay [2], 1.22; in assay [3], 1.14; in [4], 0.995; in assay [5], 1.26; in assay [6], 0.0324. Further, the composite z-score in the assay with Lefty1 came out at 0.634; in [8], 1.32; in assay [10], 0.445; in assay [15] it was 1.47; in assay [16] it was 0.271; with Torsin-1A (Homo sapiens) [17], 0.185. Also, the values for the composite z-score (with Torsin-1A (Homo sapiens) [18]; in assay [19]) were 0.445 and 0.794, respectively. The z-score was 0.222 in [7]; -1.29 (inactive) in assay [9]; -0.604 (inactive) in assay [11]; -0.688 (inactive) in [12]; 0.622 (inactive) in assay [13]; -0.554 (inactive) in [14].

With `C[C@@H](OCc1ccccc1)C1NC(=O)[C@@]23C(=O)N[C@@H](Cc4ccccc4)C2[C@H](C)[C@@]2(C)O[C@H]2C3/C=C/C/C=C\CNC(=O)CNC1=O` (stereo not given in full), the composite z-score in assay [1] was 0.413; in assay [2], -0.668; in [3] it was 0.193; in assay [4], -2.57; in assay [5], -0.237; in assay [6], -0.113. The composite z-score in the assay on Lefty1 was -0.339; in assay [8] it was -1.08; in [10] it was -0.556; in [15], -0.918; in [16], -0.105; with Torsin-1A (Homo sapiens) [17], 0.333. For the same molecule, the composite z-score with Torsin-1A (Homo sapiens) [18] is -0.104; in [19] it was 1.24. The z-score in assay [7] is -0.777; in assay [9], 0.196 (inactive); in [11], -2.16 (inactive); in [12], -0.295 (inactive); in assay [13], -0.962 (inactive); in assay [14] it was -0.88 (inactive).
